# According to PubChem BioAssay (NCATS):
# Values joined by “and” are separate entries in the source; they are usually repeats but may differ in a detail not shown here. Equal values may be shown once. A number with no mark means an inactive call. Records with an inconclusive call do not appear. For some of these results: Measured potencies and affinities stand elsewhere. Active and inactive are the calls of the source. Unless noted, how the calls were made is not given here.
# Assays:
# [1] = Ebola virus entry assay, green fluorescence channel
# [2] = Ebola virus entry assay, ratio channel
# [3] = qHTS assay for small molecule agonists of the antioxidant response element (ARE) signaling pathway measured by Nrf2-dependant transcriptional activity (AID 720636; active means well fitted curve in the direction sought with a large enough effect in the repeat runs; an effect the other way counts as inactive or inconclusive;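 further: HepG2 cells with an ARE-driven luciferase reporter; % of control where 0% means no effect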); conditions: ARE-luc HepG2, Nrf2 luciferase reporter, 16 h; series mostly up to 92.4 µM
# In short: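 HepG2 ARE-luc reporter line, 1% dialyzed FBS; 6 hr attachment at 37 C, compound pinned in, 16 hr at 37 C/5% CO2; ONE-Glo, 30 min RT, luminescence read.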
# [4] = qHTS assay for small molecule agonists of the antioxidant response element (ARE) signaling pathway measured by Nrf2-dependant transcriptional activity - cell viability counter screen (AID 720653; active means well fitted curve in the direction sought with a large enough effect in the repeat runs; an effect the other way counts as inactive or inconclusive; further: on the % scale 0 is the no-effect control and ±100 the full control effect); conditions: ARE-bla HepG2 viability, CellTiter-Glo ATP luminescence, 16 h; active compounds read low
# In short: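 ARE-bla HepG2 cells (2,000/well) rested 5 hrs at 37C/5% CO2, then exposed to compounds in DMSO for 16 hrs. Viability was read in the same wells as intracellular ATP by luminescence, 30 min at room temperature after reagent addition.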
# [5] = qHTS Assay for Identifying Gametocytocidal Compounds (AID 743244; active means well fitted curve in the direction sought with a large enough effect; an effect the other way counts as inactive or inconclusive;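 further: on the % scale 0 is the no-effect control and ±100 the full control effect; actives lower the fluorescent signal which means gametocytes are killed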); conditions: P. falciparum 3D7 stage III-V gametocytes, alamarBlue, 72 h; max response: active compounds read low
# In short: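 Viability read-out was resazurin reduction (alamarBlue, 24 h) measured at Ex 525/Em 598 nm. Beforehand, late-stage (III-V) 3D7 P. falciparum gametocytes at 20,000 cells/well were incubated with compound 72 h at 37C under 5% CO2.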
# [6] = qHTS assay for cell viability of HEK293 cells (AID 743288; active means well fitted curve in the direction sought with a large enough effect; an effect the other way counts as inactive or inconclusive; further: on the % scale 0 is the no-effect control and ±100 the full control effect; nearly all actives have a fitted effect of over 50% in size); conditions: ATP luminescence (CellTiter-Glo), 18 h, active compounds read low
# In short: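 Environmental chemicals tested in qHTS format against parental HEK293 cells; 18 h treatment, 37 C; read-out ATP luminescence (CellTiter-Glo), 30 min RT development.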
# [7] = Ebola virus entry assay, blue channel fluorescence
# Wherever efficacy is given: 0% is about no effect.
compound,measurement,setting,value
N#CCC(=O)NN,efficacy,[1],-12.5%
same,outcome,[2],inactive
O=C(O)C(S)C(S)C(=O)O (stereo unspecified),efficacy,[1],-24.2%
same,outcome,[2],inactive
COP(=S)(OC)Oc1cc(Cl)c(Cl)cc1Cl,outcome,[3],inactive
same,max response,[4],-0.922%
same,max response,[5],-2.95% and 7.49%
same,max response,[6],-11.5%
same,efficacy,[1],-14%
same,outcome,[7],inactive
CCN(CCO)CCn1c(Cc2ccccc2)nc2c1c(=O)n(C)c(=O)n2C,max response,[5],2.54%
same,efficacy,[1],27.5%
same,outcome,[7],inactive
Cc1cccc(C)c1OCC(=O)N[C@@H](Cc1ccccc1)[C@@H](O)C[C@H](Cc1ccccc1)NC(=O)[C@H](C(C)C)N1CCCNC1=O,efficacy,[1],20.6%
same,outcome,[2],inactive
CC(=O)NCCCCCC(=O)O,efficacy,[1],-20.5%
same,outcome,[2],inactive
Clc1cccc(SC2CCNCC2)n1,efficacy,[1],-16%
same,outcome,[2],inactive
CCOc1nc2cccc(C(=O)O)c2n1Cc1ccc(-c2ccccc2-c2nn[nH]n2)cc1,efficacy,[1],27.1%
same,outcome,[2],inactive
CC(=O)N(CC(O)CO)c1c(I)c(C(=O)NCCO)c(I)c(C(=O)NCC(O)CO)c1I (stereo unspecified),efficacy,[1],-10.6%
same,outcome,[2],inactive
Cc1ccccc1C(=O)Nc1ccc(C(=O)N2CCCC(N(C)C)c3ccccc32)cc1 (stereo unspecified),efficacy,[1],11.8%
same,outcome,[2],inactive
CC(=O)[C@H]1CC[C@H]2[C@@H]3C=CC4=CC(=O)CC[C@@]4(C)[C@@H]3CC[C@]12C,efficacy,[1],16%
same,outcome,[2],inactive
Cc1c(N(C)CS(=O)(=O)O)c(=O)n(-c2ccccc2)n1C,efficacy,[1],-26.4%
same,outcome,[2],inactive
Cc1ccc(C(C)C)cc2c(C)ccc1-2,efficacy,[1],14%
same,outcome,[2],inactive
